Laboratory results: PubChem BioAssay
Active and inactive are the calls of the source.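 How the source made its calls, unless noted: active means fluorescence slope after compound addition differing from the mean of all screened samples at 99.7% confidence, in either direction; inactive means the rest.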

Assays:
[1] = inhibitors of TNFa-induced NFkB p65 translocation, primary screen, imaging, HUVEC, MLSMR starter and 10KST1 sets (AID 438;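 active means inhibition above 20% together with a positive visual image hit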;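 further: compound added about 3h40 before a 20 min TNFalpha stimulation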;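 on inhibition: signal is the nuclear over cytoplasmic p65 intensity ratio per well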); conditions: HUVEC TNFa-induced p65 nuclear translocation; cell count: measured here: nuclei count (cytotoxicity indicator), at 2.08 µM; inhibition: at 2 µM, stronger effect = higher value, 0% TNFa-plus-vehicle, 100% no-TNFa wells
[2] = reduction of polyQ htt aggregates in cells – imaging, exon1htt(103Q)mCFP cells, high-content imaging, primary screen (AID 483;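 active means visual image review flags a hit and inhibition of aggregation exceeds 20%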;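 further: compound exposure lasted 3 days before fixation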;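 on nuclei count: percent of the per-plate median nuclei count of sample wells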); conditions: exon1htt(103Q)mCFP cell line, aggregate imaging, at 2 µM; inhibition of aggregation: stronger effect = higher value; nuclei count: measured here: cell count, toxicity
[3] = endothelial E-selectin expression blockers – imaging, HUVEC, immunofluorescence, MLSMR starter and 10KST1 sets, primary screen (AID 487;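 active means visually confirmed hit in the image check and inhibition above 20%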;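 on inhibition: signal is fraction of cell area covered by stained E-selectin grains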;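 on nuclei count: 100% = median nuclei count of all wells on the same plate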); conditions: HUVEC TNFalpha-induced E-selectin immunofluorescence imaging, at 2 µM; inhibition: stronger effect = higher value; nuclei count: measured here: cell number, toxicity
[4] = biological target: Voltage-gated potassium channel subunit beta-2 (Rattus norvegicus) (UniProt P62483); test: inhibitors of rat Kvbeta2 reductase activity – biochemical, NADPH fluorescence, primary screen (AID 622;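 active means fluorescence slope higher than the sample average by over 3 SD, cut at about -0.22 in these data, passing the limit was not always enough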;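 further: slope of raw intensity against log time taken from 70 to 1610 s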); conditions: recombinant KvBeta, 4-cyanobenzaldehyde reduction, at 10 µM, stronger effect = higher value
[5] = biological target: Voltage-gated potassium channel subunit beta-2 (Rattus norvegicus) (UniProt P62483); test: enhancers of rat Kvbeta2 NADPH turnover – biochemical, NADPH fluorescence, primary screen (AID 623;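 active means NADPH fluorescence slope more negative than the mean of all samples by about 3 SD, 99.7% confidence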;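 further: fluorescence intensity change per second fitted from 20 to 320 s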); conditions: Recombinant KvBeta, NADPH fluorescence decrease slope, 10 min; at 10 µM; stronger effect = lower value
[6] = biological target: Alpha-2C adrenergic receptor (Homo sapiens) (UniProt P18825); test: compounds altering alpha2C-coupled GIRK flux – cell-based, HEK293 alpha2C/GIRK1/2, thallium flux, primary screen (AID 624); conditions: thallium flux BTC fluorescence, at 10 µM, actives lie on both sides;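 further: slope of fluorescence ratio to pre-addition baseline per second over 15 to 24 s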
[7] = blockers of RIG-like receptor reporter activation – cell-based, Sendai virus stimulus, luciferase, 10K MLSCN set, TLR/RLR signaling modifier project, primary screen (AID 602276;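 active means inhibition at or above 50% at 10 µM; inactive means inhibition below 50%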;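 further: firefly luciferase from ISG56 promoter only with Renilla not read in this screen; 0% = Sendai virus plus DMSO and 100% = medium plus DMSO without virus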); conditions: HEK293 RL24 IRF3 luciferase reporter, at 10 µM, stronger effect = higher value
[8] = TLR3 IRF3 reporter activation blockers – cell-based, poly I:C stimulus, luciferase, 10K MLSCN set, primary screen (AID 602277;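 active means inhibition of the reporter signal at or above 50%; inactive means inhibition below 50%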); conditions: HEK293-TLR3 RL24 IRF3 luciferase reporter, at 10 µM, stronger effect = higher value

Chain of Alpha-2C adrenergic receptor (Homo sapiens) (P18825 whole entry, looked up): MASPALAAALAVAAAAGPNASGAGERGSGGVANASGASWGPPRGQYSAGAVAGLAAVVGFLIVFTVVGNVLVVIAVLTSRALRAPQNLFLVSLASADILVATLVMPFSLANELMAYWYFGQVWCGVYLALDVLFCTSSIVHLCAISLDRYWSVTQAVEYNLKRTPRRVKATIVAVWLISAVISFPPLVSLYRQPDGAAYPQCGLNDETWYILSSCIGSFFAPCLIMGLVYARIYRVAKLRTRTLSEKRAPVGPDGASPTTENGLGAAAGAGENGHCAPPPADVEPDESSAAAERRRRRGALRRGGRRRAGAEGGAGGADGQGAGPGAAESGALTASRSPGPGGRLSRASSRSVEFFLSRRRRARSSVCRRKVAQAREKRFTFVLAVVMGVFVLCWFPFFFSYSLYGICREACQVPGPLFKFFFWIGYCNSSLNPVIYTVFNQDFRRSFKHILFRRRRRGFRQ
Chain of Voltage-gated potassium channel subunit beta-2 (Rattus norvegicus) (P62483 whole entry, looked up): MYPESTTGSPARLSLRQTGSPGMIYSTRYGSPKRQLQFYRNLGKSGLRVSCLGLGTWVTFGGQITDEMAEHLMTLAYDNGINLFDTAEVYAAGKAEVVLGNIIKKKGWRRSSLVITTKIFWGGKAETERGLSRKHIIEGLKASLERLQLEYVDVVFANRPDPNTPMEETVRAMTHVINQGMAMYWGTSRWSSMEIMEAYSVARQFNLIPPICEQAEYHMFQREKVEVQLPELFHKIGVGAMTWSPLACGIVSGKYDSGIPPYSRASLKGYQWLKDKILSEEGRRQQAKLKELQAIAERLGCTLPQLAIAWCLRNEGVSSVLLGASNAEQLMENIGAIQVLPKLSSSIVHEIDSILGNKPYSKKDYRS

CC(C)(C)c1ccc(C(=O)Nc2cnccn2)cc1
cell count [1]: 351 | inhibition [1]: 1.7% (inactive) | inhibition of aggregation [2]: 7.6% (inactive) | nuclei count [2]: 100% | inhibition [3]: 11.6% (inactive) | nuclei count [3]: 108% | fluorescence slope [4]: -0.379 (inactive) | NADPH fluorescence slope [5]: -6.5e-05 (inactive) | slope [6]: 0.0039 (inactive) | inhibition [7]: -50.1% (inactive) | inhibition [8]: -138% (inactive)

COCCNC(=O)CN(C)S(=O)(=O)c1ccc(Br)cc1
cell count [1]: 465 | inhibition [1]: 2.1% (inactive) | inhibition of aggregation [2]: -10.4% (inactive) | nuclei count [2]: 106% | inhibition [3]: 24.8% (inactive) | nuclei count [3]: 110% | fluorescence slope [4]: -0.507 (inactive) | NADPH fluorescence slope [5]: -3.7e-05 (inactive) | slope [6]: 0.00533 (inactive) | inhibition [7]: 11.2% (inactive) | inhibition [8]: 12.3% (inactive)

COc1ccc(C(NC(=O)C(C)(C)C)NC(=O)C(C)(C)C)cc1
cell count [1]: 364 | inhibition [1]: 3% (inactive) | inhibition of aggregation [2]: 0.4% (inactive) | nuclei count [2]: 106% | inhibition [3]: -52.8% (inactive) | nuclei count [3]: 102% | fluorescence slope [4]: -0.618 (inactive) | NADPH fluorescence slope [5]: -1e-05 (inactive) | slope [6]: 0.00914 (inactive) | inhibition [7]: 4.79% (inactive) | inhibition [8]: 9.47% (inactive)

O=C(CCC(=O)N1CCc2ccccc2C1)N1CCN(S(=O)(=O)c2ccccc2)CC1
cell count [1]: 361 | inhibition [1]: -2.5% (inactive) | inhibition of aggregation [2]: -6.9% (inactive) | nuclei count [2]: 131% | inhibition [3]: -14.3% (inactive) | nuclei count [3]: 102% | fluorescence slope [4]: -0.45 (inactive) | NADPH fluorescence slope [5]: -1.8e-05 (inactive) | slope [6]: 0.00506 (inactive) | inhibition [7]: -9.4% (inactive) | inhibition [8]: 5.93% (inactive)

COc1ccccc1OCC(=O)Nc1cccc(-c2nc3ccccc3o2)c1
cell count [1]: 468 | inhibition [1]: 0% (inactive) | inhibition of aggregation [2]: 1% (inactive) | nuclei count [2]: 61.8% | inhibition [3]: -65.1% (inactive) | nuclei count [3]: 110% | fluorescence slope [4]: -0.374 (inactive) | NADPH fluorescence slope [5]: -1.4e-06 (inactive) | slope [6]: 0.00387 (inactive) | inhibition [7]: -0.911% (inactive) | inhibition [8]: -2.39% (inactive)

CC(C)COc1ccc(C2NC(=O)NC2=O)cc1 (stereo not drawn)
cell count [1]: 718 | inhibition [1]: -10.2% (inactive) | inhibition of aggregation [2]: -12.5% (inactive) | nuclei count [2]: 117% | inhibition [3]: 74.1% (inactive) | nuclei count [3]: 91.5% | fluorescence slope [4]: -0.452 (inactive) | NADPH fluorescence slope [5]: -2.2e-05 (inactive) | slope [6]: 0.00367 (inactive) | inhibition [7]: 1.04% (inactive) | inhibition [8]: 19.9% (inactive)

COc1ccccc1-n1c(-c2cccnc2)n[nH]c1=S
cell count [1]: 204 | inhibition [1]: -4.8% (inactive) | inhibition of aggregation [2]: 17.2% (inactive) | nuclei count [2]: 77% | inhibition [3]: -123% (inactive) | nuclei count [3]: 107% | fluorescence slope [4]: -0.598 (inactive) | NADPH fluorescence slope [5]: -4.1e-06 (inactive) | slope [6]: 0.0043 (inactive) | inhibition [7]: -0.823% (inactive) | inhibition [8]: -12.6% (inactive)

CCOC(=O)c1c(NC(=O)c2nn(CC)cc2Br)c(C#N)cn1-c1ccccc1
cell count [1]: 467 | inhibition [1]: 0.6% (inactive) | inhibition of aggregation [2]: -9.2% (inactive) | nuclei count [2]: 51.8% | inhibition [3]: -36.5% (inactive) | nuclei count [3]: 93.5% | fluorescence slope [4]: -0.407 (inactive) | NADPH fluorescence slope [5]: -2.9e-05 (inactive) | slope [6]: 0.00368 (inactive) | inhibition [7]: 0.0192% (inactive) | inhibition [8]: -9.02% (inactive)
